Bioassay records from PubChem BioAssay.
Sampled rows, rich in hits. Any-hit rate of the full collection: about 3.9%.
3CLpro inhibitor: SARS-CoV 3CLpro protease inhibition; P0C6X7; recombinant SARS-CoV 3CLpro, quenched FRET peptide cleavage; inhibition, % at 6 µM; 290,000 tested, 0.14% active; AID 1706; in the data active = inhibition above about 12%
FBA Mtb inh: inhibits M. tuberculosis FBA enzyme; 360,000 tested, 2.3% active; purified M. tuberculosis FBA, fluorescence read-out; AID 588726; P9WQA3; inhibition, % at 1 µM; in the data active = inhibition above about 27%
Target sequence (P9WQA3 whole entry, looked up): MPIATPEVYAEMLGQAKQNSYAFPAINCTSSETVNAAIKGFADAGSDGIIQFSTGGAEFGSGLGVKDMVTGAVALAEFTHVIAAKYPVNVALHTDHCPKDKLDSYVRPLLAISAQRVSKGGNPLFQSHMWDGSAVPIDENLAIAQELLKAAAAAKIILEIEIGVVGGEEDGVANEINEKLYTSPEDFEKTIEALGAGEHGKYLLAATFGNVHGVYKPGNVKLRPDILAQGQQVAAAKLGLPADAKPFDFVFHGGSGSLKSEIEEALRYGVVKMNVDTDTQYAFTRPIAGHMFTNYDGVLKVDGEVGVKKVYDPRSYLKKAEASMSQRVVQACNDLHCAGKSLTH
Vc quorum ag-1: quorum light induction in luxS cqsA deficient V. cholerae; AID 588436; 350,000 tested, 0.16% active; activation, % at 18.7 µM; V. cholerae BH1578 lux reporter, luminescence, 6 h; in the data active = activation mostly above about 9.7%, no sharp cut-off
GDH-TPI inh: GDH-TPI coupled enzyme inhibition counter-screen; GDH-TPI coupled enzyme counterscreen, NADH absorbance; 360,000 tested, 1.2% active; inhibition, % at 4.8 µM; AID 588335; in the data active = inhibition above about 30%
PrPC TRFRET: cell surface PrPC inhibition, primary TR-FRET screen. TR-FRET read-out. inhibition, % at 13.8 µM. 370,000 tested, 0.43% active; in the data active = inhibition above about 24%
Vc quorum ag-2: induces V. cholerae light production without autoinducers. shares compounds with Vc quorum ag-1. V. cholerae BH1578 lux reporter, luminescence, 6 h. activation, % at 50 µM. 620 tested, under 10 active; call rule not given here
HeLa tox: cytotoxicity in HeLa cells at 24 hours. shares compounds with Vc quorum ag-1. HeLa viability, CellTiter-Glo ATP luminescence. activity change, negative = cytotoxicity, % at 35 µM. 25 tested, under 10 active. AID 624140;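 active = signal drop with fitted half-maximal concentration at or below twice the highest valid dose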
Numbers stand for hits; - = inactive; . = not tested or not shown.

SMILES	3CLpro inhibitor	FBA Mtb inh	Vc quorum ag-1	GDH-TPI inh	PrPC TRFRET	Vc quorum ag-2	others
Cc1ccc(CN2C(=O)CCC2C(=O)NCCN(CC(C)C)CC(C)C)cc1 (stereo unspecified)	-	-	-	-	-	-
CCN(CC1COc2ccccc2O1)C(=S)Nc1ccccc1 (stereo unspecified)	-	-	-	-	-	-
O=C(OCCCc1cc2ccccc2c(=O)o1)c1ccc2c(c1)OCO2	.	-	-	-	-	.
COc1ccc(S(=O)(=O)N2CCSC2c2ccc(N)cc2)cc1 (stereo unspecified)	-	-	-	-	-	-
Cc1ccc(S(=O)(=O)N2Cc3ccccc3CC2C(=O)Nc2ccc3c(c2)OCO3)cc1 (stereo unspecified)	-	-	-	-	-	-
COc1cccc(-c2nc(OC(C)C)c3ccccc3n2)c1	-	-	25	-	-	-
O=C(Nc1ccc(Cl)c(C(F)(F)F)c1)C1Cc2c(-c3ccccc3)ccnc2O1 (stereo unspecified)	.	-	-	-	-	.
CCc1nnc(NC(=O)C2CC(=O)N(c3ccc(C)cc3)C2)s1 (stereo unspecified)	-	-	-	-	-	-
CCC(O)(CCN1CCCCC1)c1ccccc1 (stereo unspecified)	-	-	-	-	-	-
CCCn1nnnc1NCc1ccccc1Cl	-	-	-	-	-	.	HeLa tox=-
C=CCNC(=O)/C(=C/c1cccc([N+](=O)[O-])c1)NC(=O)c1ccco1	-	-	-	-	-	.
CC(C)c1nc2oc3c(=O)[nH]cnc3c2c2c1CCC2	-	-	-	-	-	.
Clc1ccc(-n2nnnc2SCc2cn3ccccc3n2)cc1	-	-	-	-	-	.
O=C(Cc1ccc(-c2ccccc2)cc1)NC1CCCC1	-	-	.	-	-	.	HeLa tox=-
CCN(C(=O)c1ccc(S(=O)(=O)N(C)C)cc1)C(C)C(=O)Nc1ccc(C)cc1 (stereo unspecified)	-	-	-	-	-	.
O=C(NNC(=O)c1cc(-c2ccc(Cl)cc2)nc2ccccc12)c1csc(N2CCOCC2)n1	.	-	-	-	-	.
CC1=CC(C)C(=O)N(C)C(C)=C1 (stereo unspecified)	.	-	-	-	-	.
Cc1ccc(S(=O)(=O)N2CCCCC2)cc1NC(=O)c1ccc(=O)[nH]c1	.	-	-	-	-	.
CC1C(=O)N2CCCc3cc(S(=O)(=O)N4CCC(C(N)=O)CC4)cc1c32 (stereo unspecified)	-	-	-	-	-	.
Cc1ccc(C(=O)OCC(=O)NCC(F)(F)F)cc1C	-	-	-	-	-	-
NS(=O)(=O)c1cc(C(=O)OCC(=O)NC2CCCCCCC2)ccc1Cl	.	-	-	-	-	-
CC(=O)c1cc2c(cc1NC(=O)Cc1c(C)noc1C)OCO2	.	-	22	-	-	-
N#CC1=C(c2ccccc2)/C(=C/c2ccccc2)OC1=O	-	-	-	-	-	.
CC(C)C(NC(=O)c1ccc(S(=O)(=O)N2CCOCC2)cc1)c1nc2ccccc2[nH]1 (stereo unspecified)	-	-	-	-	-	-
O=C(CCC1CCCN(C(=O)c2ccc3[nH]ccc3c2)C1)N1CCN(c2ccccn2)CC1 (stereo unspecified)	-	-	-	-	-	.
SMILES	3CLpro inhibitor	FBA Mtb inh	Vc quorum ag-1	GDH-TPI inh	PrPC TRFRET	Vc quorum ag-2	others
Cc1ccc(S(=O)(=O)NC[C@@H]2C[C@H](c3ccccc3)ON2S(=O)(=O)c2ccc(C)cc2)cc1	.	.	.	.	-	.
CC1(C)CC(=O)C=C(Nc2ccccc2NC(=O)c2cc(F)ccc2F)C1	.	.	.	.	-	.
O=C(CCN1C(=O)c2ccccc2C1=O)N1CCN(C2c3ccccc3-c3ccccc32)CC1	-	-	-	-	-	-
COc1ccc(Cc2nnc(NC(=O)C3CC(=O)N(c4ccccc4C)C3)s2)cc1OC (stereo unspecified)	.	-	-	-	-	-
CCCn1nnnc1NCc1ccc(C(C)C)cc1	-	-	.	-	-	-	HeLa tox=-
Cc1cc(=O)oc2cc(OCC(=O)NC3CCN(Cc4ccccc4)CC3)ccc12	-	-	-	-	-	.
CC(C)CCn1c(SCC#N)nc2c(sc3ccccc32)c1=O	-	-	-	-	-	.
COc1ccc(/C=C/C=C2\NC(=S)NC2=O)cc1	-	-	-	-	-	.
CCCCn1c(=O)[nH]c(=O)c2c1nc(COc1ccc(C#N)cc1)n2CCC	-	-	-	-	-	-
CCOc1ccccc1N(CC(=O)NC1CCCC1)C(=O)CNC(=O)c1cccs1	-	-	-	-	-	.
COc1ccccc1NC(=O)c1nn(-c2ccc(Cl)cc2)ccc1=O	-	-	25	-	-	-
